For 108 sequences, z-score results are on record in PubChem BioAssay AID1508600 (Functional Genomics Laboratory (NCATS/FGL), 2020).

Screen size: about 53,000 sequences; about 3,700 (7%) were called active. The sample as a whole holds a higher share of actives than the screen did. Values without a mark were called inactive.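 Rule for the calls: active = gene knockdowns whose robust z-score for IL-1 alpha signal is at least 2 or at most -2, so actives lie on both sides; inactive = the rest.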

This assay is described as follows: Components of the Cytosolic LPS Sensing Pathway: Gene Identification via Genome-wide siRNA Screen.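 Note: robust z of the log signal after scaling to non-targeting control siRNA wells of the plate.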 The following applies: RAW264.7 macrophages, IL-1a HTRF, actives lie on both sides, screened at 100 nM (by protocol), cells primed 5 h with Pam3CSK4 first. A digest of the protocol: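 RAW264.7; siRNA 100 nM final, RNAiMAX, 48h 37 degrees C; Pam3CSK4 5 h; LipidA + TransIT-TKO 24 h; IL-1a HTRF; CellTiter-Glo viability; robust z vs negative-control median.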
Turning to GGUGGUACGCAGACUAAAUTT against Ulk1, the z-score is 2.94 (active).
Turning to CCCAGUGGUUUUAAAGCAUTT against Commd3, the z-score was -1.64.
For UAACAGACCAGUAAAGGCCTT against Klra21, the z-score was 0.322.
To GCCACACAGUGUGAUCCAATT against Nrip2 belongs -1.33.
Consider GGCUACGAUCCUACAGUGGTT against Rhebl1, for which the z-score was -0.283.
Next, GGCUUUCUCCCAGCAAUAGTT against Scrt1: -1.97; GGCGAAGUGGUUAAAAGUGTT against Ifnar1: -0.141.
Next, GGAGCUGUUUUUCCACUCCTT against Phlda2: -0.337; GGAAGAAAUGCAGGUGUGGTT against Gab3: -2.15 (active); GGGACGAUGUCACUAUUAATT against Myrip: 1.31.
To GGAAUUCCUUCGUUUCCUUTT against Usp2 belongs 1.64.
In the case of GGUUUAAUUCUUGUCUUGUTT against Pvt1, the z-score was -0.928.
To UUGUUAUAGCACUUCCAAATT against Vwa3b belongs 2.12 (active); to “GGACCUAAACUGUCAGGAGTT against Eif3g”, 0.15; to GGCUGUUACAUUCUAUAUUTT against Kif5c, -0.13.
Next, GCUCAGUCAUGUGACCGCATT against Fbxl18: 2.93 (active); GGUUUAUAUCCGUACACCUTT against Sp2: 1.97; GAUUUAGCUUGGUGAACCGTT against Thoc6: 0.754.
To GCGAGAGAUCCCUCUGAAATT against Pigs belongs -0.284; to GGAGAAGAGUCAAGAGCUCTT against Vxn, 0.103.
For GGUGAACGACUCCAUGUAUTT against Nectin1, the z-score was -0.448.
With CCAAGUCUUUGCCUACGUGTT against Dsn1, the z-score was 2.39 (active).
Next, GCUGUGGAACUUAUGUUUUTT against Faxc: -0.518; CCAUCGACUGUUUCAUCCUTT against Olfr987: -0.915.
Next, GGGACUGUAAUACCAUGAUTT against Rnase10: 0.0343.
To GGAAGGAAAACCUUUCAACTT against Cyp2j6 belongs 0.975; to GGACAAGGAGUAUUAUGUGTT against Nrxn3, -0.372.
Consider CGGAACAUGGAGUUUAAGCTT against Slfnl1, for which the z-score was 2.3 (active).
Next, CCUAGAGCUUUUCAGAAUATT against Rsl1d1: 0.4.
To GCUAGUCUUAUGGACCAGATT against Eaf2 belongs -0.764.
In the case of GGGUUGACCACUAUUUCUGTT against Olfr1338, the z-score was -1.06.
Next, GGUAAAUGAUCUGAAAAUGTT against Rps6ka6: -0.46.
Turning to CCUGCUGGGAUUUAUUCAATT against Pmvk, the z-score was 2.52 (active).
To GGACUUCACAAUCUCUUUCTT against Hck belongs -0.11; to GGAGUAUUCAACAUUUGUATT against Trim11, -0.523; to CGGUCUAAAUUUCCGGUCATT against Elane, -0.205.
Next, GGACUGAAGAAGUGUGUGGTT against Scgb3a2: 1.66.
Next, GCUAAUGAUUUCCGCUUUGTT against Tyw1: 0.367; CCUUAGGACAAGUAUUCUGTT against Cbx6: 0.47.
For the sequence CGCGAGCUCAGAAUACAUGTT against Btn1a1, the z-score is 2.5 (active).
Next, GGCUUCUUUAUGUUUCCUUTT against Usp48: -1.46; CCGCUCACUUCUUGAAUAUTT against Rnf125: 0.388; GGACCAAGGAGCAUUGAAATT against Fkbp7: 1.06.
Consider CGAAAAUACGUCAAAGCUCTT against Abca8b, for which the z-score is -0.656.
In the case of CCAUUCUUAUUGUUGAGAATT against Nek9, the z-score was -0.793.
Take GCCUCACUUUGCCAUGCAUTT against Pou4f1: the z-score was -1.78.
Next, GCUGGAUAGCUAAAAUGAUTT against Gimap5: -0.0294.
Next, GGCAUGUAGGGUUUUGUUUTT against 9830163H01Rik: -0.605; CCCUCUUAGGAGCUAGUGATT against Atp2b4: -1.85; GCCACAUGGUUAAUAAGAGTT against Postn: -1.5.
Next, CCGCACAAGAGGUAGAUACTT against Ddx5: -2.56 (active); GGGACCUUUUCAGGACCUUTT against Ucp2: -0.954; GGCUUCAAGCUAUUCAUGATT against Dgkb: 0.126.
With GCGGAAGUCGGAUUUUAUCTT against Kif1c, the z-score was 3.01 (active).
Next, “GGUUAUCCUCAUUGAUCCGTT against Rpl15”: 0.0822; GGGAUGGAAACCCUGGAUCTT against Col3a1: 0.438.
Next, GGACUGAGAGGGAUGGUAATT against A530016L24Rik: 0.293; GCAGCCUUCGUGAGUCUGUTT against Asb1: -0.666; CGAGGGAAUGCACUACAACTT against Chpf: 2.16 (active).
Next, GGAAUUUGAAGCUGUCACUTT against Spata2: -0.433; GGUACAAUGGCACUGUCACTT against Chrna5: -1.29.
Turning to GUAAGGUCACCGGGUUGCATT against Lor, the z-score was 0.547.
To GGUCUCAGACACCUGACUCTT against Opa3 belongs 1.53; to CGAUUAUGAGCACUAUAUUTT against Ddx20, 2.12 (active).
Regarding GGUAACAUCUAUAUAUCACTT against Rb1, the z-score was 1.56.
As for GGAGUUUUGAAUAAACCAATT against Tmc7, the z-score was -0.2.
Next, GGCUUUGACCCGAAAAGAATT against Tut4: -0.0161; CGUAGGACUGAAUCAGCUUTT against Slc13a3: -3.04 (active).
Next, GCUUUCUCUUAUGGAUCUATT against Olfr700: 0.966; GGUUUUUCUGAGUUUCCGUTT against Il4i1: -1.03; GAAUCGGAGGACAAAAUACTT against Emx1: 0.368.
With GGUCUAAUACUCAAUAGACTT against Tmem200a, the z-score was 0.0917.
GGACCUGGUCACCAUCUUGTT against Tram2: the z-score is -0.3.
To CGAGCCUCUGUGAUAUCCATT against Cst11 belongs -2.69 (active); to GGGUGACCUAAAGAAUUAATT against Ybx3, 0.849; to GGUGCAACACUCUCUAUUUTT against Afap1l1, 0.963.
Next, CCCAUGUAAGGAUGUGUCGTT against Frmd5: 0.761.
To GGAUCAGAACUUAUCUGUGTT against Utp23 belongs 0.383.
On to GGUUAAUGAGCUCUGUAAATT against Pknox1, for which the z-score is -0.508.
Next, GGCUUUUAUUUUCUGGGAUTT against Barhl1: 2.4 (active); CGAUUUUACCAACCGCUGCTT against Chtf18: 0.702; GGAGAAGAAGGGAAAGCAUTT against Tub: -1.4.
Next, GGCCUAUUGUAAAAACCCATT against Taf1b: -2.56 (active); GGAGACUAUUUCAUCUACUTT against Tnfsf15: 0.347; CGAGAAGGGAUUUUAGAAGTT against A830018L16Rik: -0.92.
Next, GGAAAGAAAGACUAGUAAATT against Cpne1: 0.815.
Turning to GGAUAUUCCCAAUUACAAGTT against Plxna3, the z-score was -0.469.
Turning to GGACAAGGUCUUUAAUGUUTT against Fbxo3, the z-score is -0.263.
In the case of CCCUCUCUGGGACUACAUATT against Zfp395, the z-score was 0.00687.
Next, GCGUGCAUAUAUCCAAUGCTT against Tardbp: 1.36; GCCGGAAUCCUGUGGAAUCTT against Kat14: 6.46 (active).
To CGAGUGUUUGGACAACAAUTT against Ldlr belongs 0.391; to GUUUCCAUAUCCUUUAAGUTT against Lilr4b, 1.23.
Next, GGAGAUUGUUAUGCAAAAATT against Dnah5: 0.178.
For the sequence GGAAAAGCUACCUGUGUCATT against Tril, the z-score was -1.88.
To CCAGAUAAUAAUUUGGAUGTT against Dhx9 belongs 0.0852.
Turning to GCUGUGAAUUCCAAAUGCGTT against Myh4, the z-score was 3.33 (active).
To GCAUAUUACACAGCACUAGTT against Itgbl1 belongs -0.802; to CGAAAAGGUGGACUUUUAGTT against Rnf4, -0.545.
GGACUCAAACGACACAUGCTT against Eci2: the z-score was 2.42 (active).
Next, GGAACAAAACAAAUAGCUATT against Vstm2a: 1.79.
Next, GGUGCAGAAUGCAAUGGAUTT against Ing3: 2.51 (active).
On to CCCACGAGGGAUAUAUCUGTT against Cd3d, for which the z-score is -0.994.
Next, GGAUUUCAAAUGGAAACAATT against Vmn1r45: -1.15.
Next, GCGAGAAAUUACCACCUUCTT against Klhl8: -0.516; GGACAUUGACGCAUAGGGATT against Arsa: -0.232; CCGAUUUUGUGGCCUCAUGTT against Emg1: -0.578.
To GAGCCAAGUACCAUCUAUATT against Olfr389 belongs 2.28 (active).
